According to PubChem BioAssay AID1159580 (chemical genetic matrix, 2015):
About 2,000 (36%) of roughly 5,500 compounds were called active. Roughly 18% stayed inconclusive and do not appear here. Cut-off read from the data, not from the text of the source: active = normalized growth mostly below about 0.91 (no sharp cut-off); inconclusive = no clear call, values can overlap the other calls; inactive = mostly above about 0.92. The list shows a part of the results.

Assay: chemical genetic growth profiling, strain panel (AID 1159580);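 note: tested at 20 µM; growth read once vehicle control cultures reached saturation at 30 °C; 1 = growth at the plate median or of vehicle wells; lower values mean less growth of the strain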
Details: growth OD

Measured: normalized growth

N=C(N)N
inactive: S. cerevisiae deletion strains, locus YJR075W, strain HOC1, active compounds read low 0.988 | S. cerevisiae deletion strains, locus YKL009W, strain mrt4, active compounds read low 0.997 | S. cerevisiae deletion strains, locus YKL068W, active compounds read low 0.982 | S. cerevisiae deletion strains, locus YKL085W, strain MDH1 (second series), active compounds read low 0.97 | S. cerevisiae deletion strains, locus YKL085W, strain MDH1, active compounds read low 0.97 | S. cerevisiae deletion strains, locus YKL160W, strain elf1, active compounds read low 1 | S. cerevisiae deletion strains, locus YKL190W, strain CNB1, active compounds read low 0.993 | S. cerevisiae deletion strains, locus YKR001C, strain vps1, active compounds read low 0.996 | S. cerevisiae deletion strains, locus YKR026C, strain gcn3, active compounds read low 0.999 | S. cerevisiae deletion strains, locus YKR091W, strain srl3, active compounds read low 1 | S. cerevisiae deletion strains, locus YLL001W, strain dnm1, active compounds read low 0.993 | S. cerevisiae deletion strains, locus YLL026W, active compounds read low 0.994 | S. cerevisiae deletion strains, locus YLL041C, strain sdh2, active compounds read low 1 | S. cerevisiae deletion strains, locus YLR027C, strain aat2, active compounds read low 1.01 | S. cerevisiae deletion strains, locus YLR039C, strain RIC1, active compounds read low 1.01 | S. cerevisiae deletion strains, locus YLR058C, strain SHM2, active compounds read low 0.999 | S. cerevisiae deletion strains, locus YLR102C, strain apc9, active compounds read low 0.986 | S. cerevisiae deletion strains, locus YLR113W, strain HOG1, active compounds read low 0.996 | S. cerevisiae deletion strains, locus YLR221C, strain rsa3, active compounds read low 0.982 | S. cerevisiae deletion strains, locus YLR258W, strain gsy2, active compounds read low 0.996 | S. cerevisiae deletion strains, locus YLR262C, strain YPT6 (second series), active compounds read low 0.991 | S. cerevisiae deletion strains, locus YLR262C, strain YPT6, active compounds read low 1.01 | S. cerevisiae deletion strains, locus YLR268W, strain sec22, active compounds read low 0.937 | S. cerevisiae deletion strains, locus YLR320W, strain mms22, active compounds read low 0.983 | S. cerevisiae deletion strains, locus YLR330W, strain CHS5, active compounds read low 0.991 | S. cerevisiae deletion strains, locus YLR342W, strain FKS1 (second series), active compounds read low 1.13 | S. cerevisiae deletion strains, locus YLR342W, strain FKS1, active compounds read low 0.993 | S. cerevisiae deletion strains, locus YLR357W, strain rsc2, active compounds read low 0.977 | S. cerevisiae deletion strains, locus YLR370C, strain arc18, active compounds read low 1.01 | S. cerevisiae deletion strains, locus YLR371W, strain rom2, active compounds read low 0.961 | S. cerevisiae deletion strains, locus YLR384C, strain iki3, active compounds read low 0.985 | S. cerevisiae deletion strains, locus YLR418C, strain cdc73, active compounds read low 1.02 | S. cerevisiae deletion strains, locus YML016C, strain PPZ1, active compounds read low 1 | S. cerevisiae deletion strains, locus YML032C, strain rad52, active compounds read low 0.96 | S. cerevisiae deletion strains, locus YML120C, strain ndi1, active compounds read low 1.02 | S. cerevisiae deletion strains, locus YML124C, strain tub3, active compounds read low 0.991 | S. cerevisiae deletion strains, locus YMR058W, strain fet3, active compounds read low 1 | S. cerevisiae deletion strains, locus YMR078C, strain ctf18, active compounds read low 0.967 | S. cerevisiae deletion strains, locus YMR125W, strain sto1, active compounds read low 0.996 | S. cerevisiae deletion strains, locus YMR129W, active compounds read low 0.992 | S. cerevisiae deletion strains, locus YMR205C, strain PFK2, active compounds read low 1.01 | S. cerevisiae deletion strains, locus YMR223W, strain ubp8, active compounds read low 1.02 | S. cerevisiae deletion strains, locus YMR231W, strain pep5, active compounds read low 0.994 | S. cerevisiae deletion strains, locus YMR263W, strain SAP30, active compounds read low 0.992 | S. cerevisiae deletion strains, locus YMR307W, strain GAS1, active compounds read low 1.14 | S. cerevisiae deletion strains, locus YNL067W, strain RPL9B, active compounds read low 0.987 | S. cerevisiae deletion strains, locus YNL071W, strain lat1, active compounds read low 1.01 | S. cerevisiae deletion strains, locus YNL128W, strain TEP1, active compounds read low 0.995 | S. cerevisiae deletion strains, locus YNL153C, strain GIM3, active compounds read low 1 | S. cerevisiae deletion strains, locus YNL183C, strain NPR1, active compounds read low 0.949 | S. cerevisiae deletion strains, locus YNL209W, strain ssb2, active compounds read low 1.02 | S. cerevisiae deletion strains, locus YNL233W, strain BNI4, active compounds read low 0.994 | S. cerevisiae deletion strains, locus YNL248C, strain rpa49, active compounds read low 0.92 | S. cerevisiae deletion strains, locus YNL250W, strain rad50, active compounds read low 0.99 | S. cerevisiae deletion strains, locus YNL271C, strain bni1, active compounds read low 0.993 | S. cerevisiae deletion strains, locus YNL298W, strain CLA4, active compounds read low 0.999 | S. cerevisiae deletion strains, locus YNL307C, strain MCK1, active compounds read low 0.991 | S. cerevisiae deletion strains, locus YNL322C, strain KRE1 (second series), active compounds read low 0.997 | S. cerevisiae deletion strains, locus YNL322C, strain KRE1, active compounds read low 0.993 | S. cerevisiae deletion strains, locus YNR049C, strain mso1, active compounds read low 0.991 | S. cerevisiae deletion strains, locus YNR052C, strain pop2, active compounds read low 0.971 | S. cerevisiae deletion strains, locus YOL006C, strain TOP1, active compounds read low 0.979 | S. cerevisiae deletion strains, locus YOL012C, strain htz1 0.806 | S. cerevisiae deletion strains, locus YOL147C, strain pex11, active compounds read low 0.976 | S. cerevisiae deletion strains, locus YOR001W, strain rrp6, active compounds read low 0.949 | S. cerevisiae deletion strains, locus YOR061W, strain CKA2, active compounds read low 0.991 | S. cerevisiae deletion strains, locus YOR069W, strain VPS5, active compounds read low 0.999 | S. cerevisiae deletion strains, locus YOR070C, strain gyp1, active compounds read low 0.979 | S. cerevisiae deletion strains, locus YOR080W, strain dia2, active compounds read low 0.979 | S. cerevisiae deletion strains, locus YOR083W, strain WHI5, active compounds read low 1.01 | S. cerevisiae deletion strains, locus YOR106W, strain vam3, active compounds read low 1.01 | S. cerevisiae deletion strains, locus YOR136W, strain idh2, active compounds read low 0.986 | S. cerevisiae deletion strains, locus YOR144C, strain elg1, active compounds read low 0.977 | S. cerevisiae deletion strains, locus YOR184W, strain ser1, active compounds read low 0.974 | S. cerevisiae deletion strains, locus YOR231W, strain MKK1, active compounds read low 1.02 | S. cerevisiae deletion strains, locus YOR265W, strain rbl2, active compounds read low 0.998 | S. cerevisiae deletion strains, locus YOR270C, strain vph1, active compounds read low 0.969 | S. cerevisiae deletion strains, locus YOR290C, strain snf2, active compounds read low 0.975 | S. cerevisiae deletion strains, locus YOR316C, strain cot1, active compounds read low 0.965 | S. cerevisiae deletion strains, locus YPL051W, strain arl3, active compounds read low 0.983 | S. cerevisiae deletion strains, locus YPL055C, strain LGE1, active compounds read low 1.01 | S. cerevisiae deletion strains, locus YPL078C, strain atp4, active compounds read low 1.01 | S. cerevisiae deletion strains, locus YPL106C, strain sse1, active compounds read low 1.01 | S. cerevisiae deletion strains, locus YPL240C, strain hsp82, active compounds read low 0.999 | S. cerevisiae deletion strains, locus YPL241C, strain CIN2, active compounds read low 0.998 | S. cerevisiae deletion strains, locus YPL256C, strain CLN2, active compounds read low 1.07 | S. cerevisiae deletion strains, locus YPR119W, strain clb2, active compounds read low 0.974 | S. cerevisiae deletion strains, locus YPR141C, strain kar3, active compounds read low 0.982 | S. cerevisiae deletion strains, locus YPR163C, strain tif3, active compounds read low 0.976 | S. cerevisiae deletion strains, locus YPR167C, strain met16, active compounds read low 0.971 | S. cerevisiae deletion strains, strain wtn01, active compounds read low 0.981 | S. cerevisiae strains, strain wild type, active compounds read low 1
